# Laboratory results published in publication PMC7826789 (International Journal of Molecular Sciences, 2021).
# Columns and labels:
# Conditions in all cases: Compound Concentration (nM):1000
# MAST1 = system: MAST1
# MEK1 = system: T1, MEK1
# T1 construct: gene MAP2K1
# MEK2 = system: T2, MEK2
# T2 construct: gene MAP2K2
# MEK3 = system: T3, MEK3
# T3 construct: gene MAP2K3
# MEK4 = system: T4, MEK4
# T4 construct: gene MAP2K4
# MEK5 = system: T5, MEK5
# T5 construct: gene MAP2K5
# MEK6 = system: T6, MEK6
# T6 construct: gene MAP2K6
# MELK = system: MELK
# MERTK = system: MERTK
# MET(M1250T) = system: MET(M1250T)
# 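Note: KINOMEscan scanMAX binding as percent activity remaining versus control; lower means stronger binding.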
SMILES,Percent Control (MAST1) [%],Percent Control (MEK1) [%],Percent Control (MEK2) [%],Percent Control (MEK3) [%],Percent Control (MEK4) [%],Percent Control (MEK5) [%],Percent Control (MEK6) [%],Percent Control (MELK) [%],Percent Control (MERTK) [%],Percent Control (MET(M1250T)) [%]
CCc1ccc(Oc2nccc(-c3c(-c4ccc(F)cc4)ncn3C3CCNCC3)n2)cc1 [SB-242719],81,93,91,78,100,100,100,88,100,100
Cl.O=C(Nc1ccc(Oc2ccc3[nH]c(NC(=O)c4ccco4)nc3c2)cc1)Nc1cc(C(F)(F)F)ccc1F [GW683134A],98,96,99,83,100,19,73,82,0.2,27
CN(C)CCNC(=O)Nc1ccc(N(C)c2ccnc(Nc3ccc(CS(C)(=O)=O)cc3)n2)cc1.Cl [GW830900A],57,86,77,58,75,1.9,100,56,91,22
CCS(=O)(=O)c1ccc(OC)c(Nc2ncc(-c3cccc(OC)c3)o2)c1 [GW580509X],93,100,100,78,100,4.6,92,100,72,100
Cl.O=S1CCN(Cc2ccc(-c3ccc4ncnc(Nc5ccc(OCc6ccccc6)c(F)c5)c4c3)o2)CC1 [GW576924A],65,83,93,100,98,12,91,95,60,100
CC1=C(C(=O)Nc2ccc3[nH]ncc3c2)C(c2ccc(Cl)c(Cl)c2)CC(=O)N1 (stereo not shown) [GSK299115A],72,73,69,77,89,79,84,88,100,95
COc1cc2ncnc(Nc3ccc4c(cnn4Cc4ccccc4)c3)c2cc1OC.Cl [GW282449A],100,37,50,100,100,0,97,100,83,100
NS(=O)(=O)c1ccc(N/N=C2\C(=O)Nc3ccc(C(=O)NCCc4c[nH]cn4)cc32)cc1 [GW300660X],100,93,90,39,100,39,96,15,100,100
O=C1Nc2ccc(C(=O)c3ccco3)cc2C1=Cc1cc(Cl)c(O)c(Cl)c1 [GW406108X],64,76,91,16,32,72,72,78,100,59
NS(=O)(=O)c1ccc(N/N=C2\C(=O)Nc3ccc(C(=O)NCc4ccncc4)cc32)cc1 [GW300657X],33,100,100,41,87,48,79,35,69,82
COc1ccc(COc2ccc(Cc3cnc(N)nc3N)cc2OC)cc1 [GW632580X],93,90,90,93,100,97,100,100,100,100
COc1cccc(-n2ncc3c(N/N=C/c4ccncc4)ncnc32)c1 [GW784752X],76,98,96,79,97,2.3,87,100,86,46
COc1cc2ncn(-c3cc(O[C@H](C)c4ccccc4Cl)c(C(N)=O)s3)c2cc1OC [GSK237701A],96,90,90,100,91,59,84,81,28,81
COc1cc(N2CCN(C(C)C)CC2)ccc1Nc1nc(Nc2ccc(F)cc2C(=O)NC[C@@H](O)CO)c2cc[nH]c2n1 [GSK1392956A],43,100,100,23,77,96,67,57,77,78
CN1CCN(C(=O)c2ccc(NC(=O)Nc3ccc(N(C)c4ccnc(Nc5ccc(CS(C)(=O)=O)cc5)n4)cc3)cc2)CC1.Cl [GW830263A],61,33,40,14,6,0.1,82,81,56,2.2
CCS(=O)(=O)c1ccc(OC)c(Nc2ncc(-c3cccc(F)c3)o2)c1 [GW621970X],93,93,92,76,100,4.1,82,86,67,100
O=C(Nc1n[nH]c2nc(-c3ccc(O)cc3)c(Br)cc12)C1CC1 [SB-725317],84,100,100,75,100,28,98,100,100,100
COc1cccc(-c2c[nH]c3c(N/N=C/c4ccncc4)ncnc23)c1 [GW814408X],100,95,80,77,100,0.1,100,79,94,54
COc1cc(C=NNc2ncnc3c2cnn3-c2ccccc2)ccc1O [GW513184X],83,76,82,100,100,4.6,100,93,93,21
NS(=O)(=O)c1ccc(Nc2ncc(-c3ccccc3)o2)cc1 [GW572399X],100,100,100,30,86,59,65,100,100,100

SMILES,Percent Control (MAST1) [%],Percent Control (MEK1) [%],Percent Control (MEK2) [%],Percent Control (MEK3) [%],Percent Control (MEK4) [%],Percent Control (MEK5) [%],Percent Control (MEK6) [%],Percent Control (MELK) [%],Percent Control (MERTK) [%],Percent Control (MET(M1250T)) [%]
C[C@@H](Oc1cc(-n2cnc3ccc(OC4CCN(C)CC4)cc32)sc1C(N)=O)c1ccccc1Cl [GSK579289A],52,94,96,86,98,51,84,70,84,68
COc1cc(/C=N/Nc2ncnc3[nH]ncc23)ccc1O [GW578748X],78,78,83,79,94,0.5,83,15,100,84
CC(C)COC(=O)c1ccc2c(c1)/C(=C/Nc1ccc(S(N)(=O)=O)cc1)C(=O)N2 [GW416981X],100,95,92,68,100,21,83,6.4,100,92
COc1ccc2[nH]c3c4[nH]c5ccc(OC)cc5c4c4c(c3c2c1)C(=O)NC4=O [GW296115X],45,70,59,46,91,0.7,97,43,19,88
C/C(Nc1ccc(S(N)(=O)=O)cc1)=C1/C(=O)Nc2ccccc21 [GW335962X],77,75,81,76,39,70,74,87,100,91
CC1=C(C(=O)Nc2ccc3[nH]ncc3c2)C(c2ccc3ccccc3c2)CC(=O)N1 (stereo not shown) [GSK270822A],87,79,74,69,82,70,92,100,100,32
COC(=O)Nc1nc2ccc(Oc3ccc(NC(=O)Nc4cc(C(F)(F)F)ccc4F)cc3)cc2s1.Cl [GW693917A],41,76,78,100,96,15,98,72,6.9,19
COc1ccc2c(-c3ccnc(Nc4cccc(OC(F)(F)F)c4)n3)cnn2n1 [GW810372X],56,100,100,30,82,72,78,96,100,100
COc1ccc2cc(-c3c(-c4ccncc4)nc(-c4ccc(S(C)(=O)=O)cc4C)n3C)ccc2c1 [SB-633825],68,85,80,70,72,61,100,84,82,76
Cc1cc(O)cc(C)c1/C=C/c1cncc(C(N)=O)c1 [GW435821X],100,81,89,100,100,5.3,100,95,100,100
Nc1ncnc2occ(-c3ccc(NC(=O)Nc4cc(C(F)(F)F)ccc4F)cc3)c12 [GW770249X],100,98,100,100,100,21,100,53,1.4,49
Cl.O=C(O[C@H]1CN[C@H](C#Cc2cc3ncnc(Nc4ccc5c(cnn5Cc5ccccc5)c4)c3s2)C1)N1CCOCC1 [GSK200398A],44,69,79,78,97,0.4,71,86,100,86
COc1ccccc1-c1cc(/C=C2\C(=O)Nc3ncc(Br)cc32)cc(Br)c1O [GW442130X],85,74,82,72,86,64,76,94,95,96
NS(=O)(=O)c1ccc(N/N=C2\C(=O)Nc3ccc(Cl)cc32)cc1 [GW280670X],100,98,100,100,100,100,99,100,100,100
NS(=O)(=O)c1ccc(N/N=C2\C(=O)Nc3ccc(-c4cnco4)cc32)cc1 [GW276655],75,91,92,52,84,70,72,97,60,63
Cl.c1ccc(Cc2nc3ccc(Nc4ncnc5ccccc45)cc3[nH]2)cc1 [GR269666A],100,100,100,100,100,2.6,92,100,100,100
CCn1c(-c2nonc2N)nc2c(C#CC(C)(C)O)nc(OCCNC)cc21.Cl [GSK949675],51,100,100,40,100,100,80,45,80,100
CN(C)c1cc2c(Nc3ccc4c(cnn4Cc4ccccc4)c3)ncnc2cn1 [GW282974X],77,48,50,83,89,0,84,90,96,75
COc1cc(C)c(N(C)C(=O)CN(C)C)cc1Nc1nc(Nc2cccc(F)c2C(N)=O)c2cc[nH]c2n1 [GSK2219385],44,100,100,91,94,85,100,100,87,100
Cl.O=C(Nc1ccc(Oc2ccc3[nH]c(NC(=O)c4ccccc4)nc3c2)cc1)Nc1cc(C(F)(F)F)ccc1F [GW709042A],99,80,98,91,100,51,86,68,8.2,78
